Rows were chosen to be rich in hits. Some 4.1% of all compounds tested hit in one or more screens of this group.
DAX1 inh-1 = inhibits human nuclear receptor DAX1; inhibition, % at 6.75 µM; hit rate 0.99% among 340,000; AID 504766; P51843; HEK293 Gal4-DAX1 luciferase reporter, luminescence;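 active means inhibition above the mean over all tested compounds plus 3 SD, cut at about 4.2% in these data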;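 further: 0% = DAX1-transfected cells with DMSO and 100% = empty-vector control cells with DMSO; inhibition shows as a rise in luminescence from relieved DAX1 repression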
ssDAF-12 act = activators of S. stercoralis DAF-12 nuclear receptor; hit rate 1% among 370,000; AID 652126; HEK293 ssDAF-12/GRIP1 lit1-tk-luc reporter, luminescence; % of 3 µM dafachronic acid response; activation, % at 6.8 µM;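 active means activation above the mean over all tested compounds plus 3 SD, cut at about 0.9% in these data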;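 further: 0% = DMSO-only wells and 100% = 3 µM delta7-dafachronic acid wells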
DAX1 inh-2 = inhibitors of DAX1 repression of SF-1 activated StAR promoter. hit rate 1.1% among 370,000. AID 652010. inhibition, % at 6.8 µM. HEK293T StAR-luciferase reporter, SF-1/DAX-1 repression relief;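 active means inhibition above the mean over all tested compounds plus 3 SD, cut at about 3.6% in these data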;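 further: 0% = DAX-1 cells with DMSO and 100% = cells lacking DAX-1 with DMSO; higher inhibition means more luminescence from relief of DAX-1 repression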
hcDAF12 agonist = activators of H. contortus DAF-12 nuclear receptor; activation, % at 6.8 µM; hit rate 1.4% among 370,000; HEK293 hcDAF-12 lit1-tk-luc reporter, luminescence; 0% DMSO, 100% Δ7-dafachronic acid;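 active means activation above the mean of all tested compounds plus 3 SD, cut at about 5.5% in these data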;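 further: 100% = response to 3 µM Δ7-dafachronic acid high control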
hgDAF12 agonist = agonists of H. glycines DAF-12 nuclear receptor. HEK293 GAL4-hgDAF12 UAS-luciferase reporter, agonist luminescence; normalized to butyrate control. activation, % at 6.8 µM. hit rate 1.8% among 370,000. AID 687014;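 active means activation above a cutoff set at the mean of all screened compounds plus 3 SD, cut at about 10% in these data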;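 further: 0% = DMSO wells and 100% = sodium butyrate wells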
LXRb hcDAF ctr = activates human LXR-beta, counter-screen for hcDAF-12 agonists; 3,400 tested, under 10 active; activation, % at 6.8 µM; HEK293 Gal4-LXR tk-luc reporter, luminescence, 24 h; normalized: DMSO 0%, positive control 100%; shares compounds with hcDAF12 agonist;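 active means mean percent activation of the reporter above a cutoff set as the average over tested compounds plus their standard deviation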
Target sequence (P55055 whole entry, looked up, the tested form may be a part): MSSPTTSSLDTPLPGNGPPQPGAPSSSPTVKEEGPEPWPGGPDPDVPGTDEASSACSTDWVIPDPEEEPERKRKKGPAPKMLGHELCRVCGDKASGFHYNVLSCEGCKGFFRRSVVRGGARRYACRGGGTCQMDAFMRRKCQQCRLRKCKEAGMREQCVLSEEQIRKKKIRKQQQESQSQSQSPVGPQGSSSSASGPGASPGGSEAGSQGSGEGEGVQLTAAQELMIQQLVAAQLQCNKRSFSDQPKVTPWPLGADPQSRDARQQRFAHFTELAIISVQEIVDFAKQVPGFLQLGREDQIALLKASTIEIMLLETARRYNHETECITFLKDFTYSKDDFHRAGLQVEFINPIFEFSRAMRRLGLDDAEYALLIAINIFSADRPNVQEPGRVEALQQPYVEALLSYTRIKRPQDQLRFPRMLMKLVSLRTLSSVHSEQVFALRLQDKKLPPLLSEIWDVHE
hcDAF12 conf = hcDAF-12 agonism, confirmation assay; shares compounds with hcDAF12 agonist; HEK293 hcDAF-12 lit1-tk-luc reporter, luminescence; % of Δ7-dafachronic acid response; activation, % at 6.8 µM; hit rate 61% among 3,400;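 active means mean activation across triplicate tests above the threshold derived from the earlier primary screen, cut at about 5.5% in these data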;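 further: 0% = DMSO only wells and 100% = 3 µM Δ7-dafachronic acid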
Numbers without * were called inactive; . = not tested or not shown.

SMILES | DAX1 inh-1 | ssDAF-12 act | DAX1 inh-2 | hcDAF12 agonist | hgDAF12 agonist | LXRb hcDAF ctr | hcDAF12 conf
CCN(CC(=O)Nc1ccc2c(c1)OCCO2)C(=O)COc1cc(C)ccc1Cl | 0 | -1 | -1 | -1 | -1 | . | .
CC(=O)Nc1sc(N/N=C\c2cccc(Cl)c2)nc1-c1cccs1 | 1 | -1 | 1 | 8.4* | 5 | 0 | 7.8*
Oc1ccccc1C1NN=C(c2ccccc2)S1 (stereo not drawn) | 3 | 4.2* | 4.1* | 20* | 16* | 2 | 16*
O=C(Nc1ccc(N2CCOCC2)c(Cl)c1)c1ccc(Cl)cc1 | -1 | -1 | 0 | 0 | 0 | . | .
COc1cc(/C=N/Nc2ccc3ccccc3c2)ccc1OC(=O)c1ccco1 | 1 | 0 | 0 | 6.8* | 5 | 0 | 7.5*
COCCNC(=O)c1c(N)[nH]c(C(=O)c2ccc(Br)cc2)c1-c1ccc(Br)cc1 | . | -1 | 1 | 0 | -2 | . | .
COc1ccc(NC(=S)N2CCC3CC2c2c(Cl)cccc23)c(OC)c1 (stereo not drawn) | -1 | 0 | 1 | 0 | -3 | . | .
CC(C)(C)C(=O)Nc1nc(-c2ccc3c(c2)OCO3)cs1 | 4 | 0 | 1 | 1 | 10 | . | .
O=C1CCC[C@H]2Cc3nc4cc5c(cc4cc3C[C@]23CCCN13)OCO5 | . | -1 | . | 1 | 4 | . | .
C=CCNC(=S)Nc1c(C(=O)OC)[nH]c2cc(OC)ccc12 | 1 | 1 | 1 | 9.7* | 7 | 1 | 7.5*
N=c1scc(-c2ccccc2)n1/N=C/c1ccco1 | 0 | 1.4* | 2 | 6.8* | 11* | 1 | 4
COCCCNC(=S)NNC(=O)c1ccc2c(c1)OCO2 | 0 | -1 | 0 | 2 | 1 | . | .
CC1(C)C2CCC1(C)C(OC(=O)CNc1ccccc1)C2 (stereo not drawn) | 0 | -1 | 0 | 0 | 1 | . | .
CCN(CC)CCn1c2ccccc2c2nc3ccc([N+](=O)[O-])cc3cc21 | . | 1.1* | 1 | 9.0* | 4 | 1 | 6.8*
c1ccc(N=C2SCCCS2)cc1 | 0 | -1 | 1 | -1 | 7 | . | .
c1coc(-c2cnc3ccccc3n2)c1 | 4.4* | 0 | 3 | 7.8* | 8 | 1 | 5.7*
c1ccc(N=Nc2ccc3cccccc2-3)cc1 | 2 | 1.8* | 0 | 9.1* | 6 | 1 | 10*
Cc1c(-c2nc(-c3ccc(C(F)(F)F)cc3)no2)n(C)oc1=O | . | 0 | 2 | 9.5* | 9 | 1 | 7.9*
NS(=O)(=O)c1ccc(CCNc2nc3c(-c4cccc(F)c4)nnn3c3ccccc23)cc1 | 2 | 1.3* | 0 | 7.1* | 0 | -1 | 1
CCc1ccc(N2NC(=O)/C(=C/C=C/c3ccco3)C2=O)cc1 | -1 | 0 | 0 | 7.7* | 0 | 0 | 1
Clc1ccc(-c2cn3nc4c(nc3n2)CCCC4)cc1 | 2 | 1 | 4.2* | 8.1* | 12* | 1 | 7.5*
O=C(Nc1ccc(F)cc1)OCc1cn(Cc2cccc(F)c2F)nn1 | . | 0 | -1 | 1 | 0 | . | .
COC(=O)c1ccc(-c2ccc3c(c2)[C@]2(CCC[C@@H](O)[C@@H]2NC(=O)CCc2ccccc2)C(=O)N3Cc2ccccc2)cc1 | . | -2 | -3 | 0 | 3 | . | .
O=C(NCc1cccs1)C(NS(=O)(=O)c1cccc2nsnc12)c1ccccc1 (stereo not drawn) | 0 | 1 | 0 | 7.1* | -2 | 0 | 1
CCOC(=O)C1=C[C@@H](C(C)(C)C)N(S(=O)(=O)c2ccc(C)cc2)[C@H]1c1cccc2ccccc12 | . | -1 | -2 | -2 | -1 | . | .
Cc1ccc(NC(=S)Nc2ccccn2)c(C)c1 | 1 | 1 | 1 | 7.2* | 7 | 1 | 8.7*

Source: PubChem (The Scripps Research Institute Molecular Screening Center)
